Assay [1] can be described thus: antimalarial activity against Dd2 strain (AID 2302;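 active = growth inhibition above 50% at the single 2 µM test dose, taken to imply half-maximal potency below 2 µM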;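 note: 0% = DMSO untreated growth and 100% = chloroquine plus artemisinin killed control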). The settings on record: P. falciparum Dd2 in RBCs, LDH growth readout, 72 h; at 2 µM; stronger effect = higher value.
Assay [2] in a line: HepG2 cytotoxicity, primary screen, cytotoxicity control for P. falciparum antimalarial project, cell-based, ATP luminescence (AID 2303;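 active = inhibition above 50%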;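 note: 0% = DMSO wells and 100% = digitonin-killed cells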). To be noted: HepG2 viability, 24-48 h, at 10 µM, stronger effect = higher value.
Assay [3] concerns the target L-lactate dehydrogenase (Plasmodium falciparum (isolate CDC / Honduras)) (UniProt Q27743). Briefly: PfLDH activity inhibition – cell lysate, 3D7 strain, counter-screen for P. falciparum growth inhibition project (AID 2304).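 Note: 0% = vehicle and 100% = reference inhibitor.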 To be noted: P. falciparum 3D7 crude extract, LDH APAD/NBT absorbance; at 2 µM; stronger effect = higher value.
A short description of assay [4]: inhibition of 3D7 malaria parasite growth – strain 3D7 (AID 2306).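 Note: 0% = DMSO wells and 100% = chloroquine plus artemisinin control wells.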 The settings on record: P. falciparum 3D7 erythrocytic growth, LDH absorbance, 72 h; at 2 µM; stronger effect = higher value.
In assay [5] the target is Calcium-dependent protein kinase 1 (Plasmodium falciparum (isolate 3D7)) (UniProt P62344). Briefly: PfCDPK1 kinase inhibitors, biochemical, TCAMS library (AID 1159585; cut-off not given, nearly all actives have IC50 up to about 0.98 µM;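 note: inhibitors leave more ATP so luminescence rises with inhibition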). The settings on record: recombinant PfCDPK1, Kinase-Glo ATP depletion luminescence.
Calcium-dependent protein kinase 1 (Plasmodium falciparum (isolate 3D7)), sequence (P62344 whole entry, looked up): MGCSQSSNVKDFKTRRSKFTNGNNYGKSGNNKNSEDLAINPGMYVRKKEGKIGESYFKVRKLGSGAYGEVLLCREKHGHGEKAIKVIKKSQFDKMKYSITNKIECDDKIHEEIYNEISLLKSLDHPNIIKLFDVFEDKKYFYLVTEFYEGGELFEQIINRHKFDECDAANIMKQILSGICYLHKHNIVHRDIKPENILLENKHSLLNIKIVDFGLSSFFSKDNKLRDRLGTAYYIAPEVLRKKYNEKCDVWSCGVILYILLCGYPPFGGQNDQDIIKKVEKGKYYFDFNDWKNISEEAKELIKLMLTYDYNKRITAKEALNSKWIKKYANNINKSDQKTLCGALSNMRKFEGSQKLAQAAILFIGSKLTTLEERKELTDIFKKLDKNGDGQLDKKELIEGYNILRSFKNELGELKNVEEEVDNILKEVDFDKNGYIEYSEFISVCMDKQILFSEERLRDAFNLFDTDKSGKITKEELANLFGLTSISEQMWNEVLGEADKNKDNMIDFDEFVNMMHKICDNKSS
The target in assay [6] is Plasmodium falciparum protein kinase 6 (PK6, PF3D7_1337100) (UniProt Q8IDW1). Briefly: PfPK6 kinase inhibitors, biochemical, TCAMS library (AID 1159586). To be noted: recombinant PfPK6, Kinase-Glo ATP depletion luminescence. For orientation: In Kinase-Glo more light means more ATP remaining.
Plasmodium falciparum protein kinase 6 (PK6, PF3D7_1337100), sequence (Q8IDW1 1-305): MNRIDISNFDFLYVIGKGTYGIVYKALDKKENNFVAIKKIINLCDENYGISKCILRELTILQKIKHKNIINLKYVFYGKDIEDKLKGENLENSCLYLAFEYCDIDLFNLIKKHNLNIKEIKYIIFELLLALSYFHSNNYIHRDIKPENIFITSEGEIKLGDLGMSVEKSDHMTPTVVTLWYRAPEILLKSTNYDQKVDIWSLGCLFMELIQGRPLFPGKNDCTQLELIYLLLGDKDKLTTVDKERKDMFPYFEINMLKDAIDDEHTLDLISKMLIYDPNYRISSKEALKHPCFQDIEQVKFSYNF
In assay [7] the target is Protein kinase 7 (PK7), Plasmodium falciparum 3D7 (PF3D7_0213400) (UniProt Q7YTF7). Briefly: inhibition of Plasmodium PK7 catalytic activity – biochemical, TCAMS antimalarial set, Kinase-Glo luminescence (AID 1159587). The settings on record: recombinant PfPK7, Kinase-Glo ATP depletion luminescence.
Protein kinase 7 (PK7), Plasmodium falciparum 3D7 (PF3D7_0213400), sequence (Q7YTF7 1-343): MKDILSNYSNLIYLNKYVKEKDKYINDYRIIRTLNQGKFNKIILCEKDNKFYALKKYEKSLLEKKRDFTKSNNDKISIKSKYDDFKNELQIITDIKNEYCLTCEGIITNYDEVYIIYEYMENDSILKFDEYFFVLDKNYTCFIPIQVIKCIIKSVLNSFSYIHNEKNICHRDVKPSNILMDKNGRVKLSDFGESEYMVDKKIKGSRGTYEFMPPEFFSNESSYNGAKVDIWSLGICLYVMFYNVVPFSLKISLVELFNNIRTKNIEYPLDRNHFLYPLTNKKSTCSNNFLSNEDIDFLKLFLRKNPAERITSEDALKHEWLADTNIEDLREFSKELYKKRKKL
For assay [8], the target named is Calcium-dependent protein kinase 4 (Plasmodium falciparum (isolate 3D7)) (UniProt Q8IBS5). Briefly: PfCDPK4 kinase inhibitors, biochemical, TCAMS library (AID 1159588; cut-off not given, nearly all actives have IC50 up to about 0.91 µM). The settings on record: recombinant PfCDPK4, Kinase-Glo ATP depletion luminescence.
Calcium-dependent protein kinase 4 (Plasmodium falciparum (isolate 3D7)), sequence (Q8IBS5 whole entry, looked up): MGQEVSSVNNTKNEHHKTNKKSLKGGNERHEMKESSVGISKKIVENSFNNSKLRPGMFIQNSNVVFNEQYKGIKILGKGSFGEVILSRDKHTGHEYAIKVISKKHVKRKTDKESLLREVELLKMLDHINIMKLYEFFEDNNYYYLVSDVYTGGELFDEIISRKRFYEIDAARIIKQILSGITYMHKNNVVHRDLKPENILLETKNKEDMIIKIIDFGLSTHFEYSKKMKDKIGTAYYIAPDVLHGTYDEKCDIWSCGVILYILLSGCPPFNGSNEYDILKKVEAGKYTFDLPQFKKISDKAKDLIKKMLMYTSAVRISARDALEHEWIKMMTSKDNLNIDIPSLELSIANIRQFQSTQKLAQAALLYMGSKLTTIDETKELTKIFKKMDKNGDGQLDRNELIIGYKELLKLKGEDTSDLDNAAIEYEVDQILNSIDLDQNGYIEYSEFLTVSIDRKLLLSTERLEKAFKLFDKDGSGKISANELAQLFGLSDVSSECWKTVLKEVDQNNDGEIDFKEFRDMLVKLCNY

The structures appear in SMILES notation. A number with no mark means an inactive call. For some assays here: Potency and affinity values are given separately. The source made the active and inactive calls. Unless noted, the rule behind the calls is not given here.

The values below come from PubChem BioAssay.

For orientation: inhibition means the drop in the measured response relative to a control, in per cent.

L-lactate dehydrogenase (Plasmodium falciparum (isolate CDC / Honduras)), sequence (Q27743 whole entry, looked up): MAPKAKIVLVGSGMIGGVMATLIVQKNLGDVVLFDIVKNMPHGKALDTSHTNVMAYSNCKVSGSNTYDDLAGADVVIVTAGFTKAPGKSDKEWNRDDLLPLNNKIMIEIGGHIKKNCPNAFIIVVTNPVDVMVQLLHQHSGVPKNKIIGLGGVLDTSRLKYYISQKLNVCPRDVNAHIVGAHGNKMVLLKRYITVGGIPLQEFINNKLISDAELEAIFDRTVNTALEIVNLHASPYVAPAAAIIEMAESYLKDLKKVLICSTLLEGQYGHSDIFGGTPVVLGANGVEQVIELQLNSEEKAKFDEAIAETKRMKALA

`O=C(/C=C/c1ccc(Cl)c(Cl)c1)N1CCC(CCN2CCC(c3c[nH]c4cnccc34)CC2)CC1`: the results for the growth inhibition in assay [1] and in assay [4] were 100% (active) and 101% (active), respectively. Moreover, the inhibition in assay [2] is 93% (active); in assay [3], -2%. The result in assay [5], in assay [6], in assay [7] and in assay [8] was inactive.

For the compound `CC(=O)N(C)c1cccc(CNc2cc(C)nc(Nc3ccc(C)cc3)n2)c1`, the growth inhibition in assay [1] was 21%; in assay [4] it was 97% (active). Moreover, the inhibition is 8% in assay [2] and -9% in assay [3]. Besides, the result in assay [5], in assay [6], in assay [7] and in assay [8] was inactive.

In the case of `CN(C)c1nc2cc(-n3cnc4cc(-c5ccc(Cl)cc5)sc4c3=O)ccc2n1CCCN1CCCC1`, the growth inhibition was 73% (active) in assay [1] and 97% (active) in assay [4]. Also, the results for the inhibition in assay [2] and in assay [3] were 99% (active) and 2%, respectively. The outcome in assay [5], in assay [6], in assay [7] and in assay [8] was inactive.

As for `COc1ccc2nccc([C@@H](O)CN3CCC(NCCOc4cccc(C(F)(F)F)c4Cl)CC3)c2c1`, the results for the growth inhibition in assay [1] and in assay [4] were 98% (active) and 100% (active), respectively. For the same compound, the inhibition in assay [2] was 13%; in assay [3] it was -3%. Further, the outcome in assay [5], in assay [6], in assay [7] and in assay [8] was inactive.

`COc1ccc2nccc([C@@H](O)CN3CCC(NC(=O)c4ccc(Cl)c(Cl)c4)CC3)c2c1`: the growth inhibition in assay [1] is 57% (active); in assay [4], 96% (active). In addition, the figures for the inhibition in assay [2] and in assay [3] were 21% and -5%, respectively. The result in assay [5], in assay [6], in assay [7] and in assay [8] was inactive.

Take `CSc1ccc(CN2CCC(NC(=O)c3ccc(-c4ccc(N(C)C)cc4)s3)CC2)cc1`: the growth inhibition in assay [1] is 26%; in assay [4], 86% (active). In addition, the results for the inhibition in assay [2] and in assay [3] were 30% and -2%, respectively. The outcome in assay [5], in assay [6], in assay [7] and in assay [8] was inactive.

On to `Cc1cccc2[nH]c(-c3ccc(-c4ccc(CNCCCN5CCCC5=O)cc4)cc3)nc12`, for which the growth inhibition in assay [1] was 47%; in assay [4], 100% (active). Further, the inhibition in assay [2] is 7%; in assay [3], -5%. Also, the result in assay [5], in assay [6], in assay [7] and in assay [8] was inactive.

For the compound `CCN(CC)CCN(CCN(CC)CC)c1ccc(-c2nc3cc(Cl)c(Cl)cc3[nH]2)cc1`, the figures for the growth inhibition in assay [1] and in assay [4] were 97% (active) and 101% (active), respectively. Besides, the values for the inhibition in assay [2] and in assay [3] were 9% and 2%, respectively. The result in assay [5], in assay [6], in assay [7] and in assay [8] was inactive.

As for `CCc1cc(N2CCN(c3ccccc3F)CC2)nc(SCc2ccc(C(=O)NC3CC3)o2)n1`, the growth inhibition was 94% (active) in assay [1] and 90% (active) in assay [4]. The inhibition in assay [2] is 9%; in assay [3], 1%. The result in assay [5], in assay [6], in assay [7] and in assay [8] was inactive.

In the case of `COc1ccc2[nH]cc(C3CCN(CCCCNC(=O)c4ccc(NC(=O)c5ccc(Cl)cc5)cc4)CC3)c2c1`, the values for the growth inhibition in assay [1] and in assay [4] were 16% and 98% (active), respectively. The results for the inhibition in assay [2] and in assay [3] were 17% and 3%, respectively. Further, the outcome in assay [5], in assay [6], in assay [7] and in assay [8] was inactive.

For the compound `Nc1ccc(-c2cnc3[nH]cc(-c4ccc(C(=O)O)cc4)c3c2)cn1`, the growth inhibition in assay [1] was 99% (active); in assay [4] it was 97% (active). In addition, the inhibition is 48% in assay [2] and 1% in assay [3]. Further, the result in assay [5], in assay [6], in assay [7] and in assay [8] was inactive.

Regarding `O=C(Nc1ccc([N+](=O)[O-])cc1)c1nn(-c2ccccc2)cc1N=Cc1cccc(O)c1`, the values for the growth inhibition in assay [1] and in assay [4] were 37% and 98% (active), respectively. In addition, the inhibition in assay [2] was 10%; in assay [3], -5%. For the same compound, the outcome in assay [5], in assay [6], in assay [7] and in assay [8] was inactive.

Turning to `O=C(Nc1ccccc1)c1nn(CCCN2CCC(N3CCCC3)CC2)cc1-c1ccc(Cl)c(Cl)c1`, the growth inhibition in assay [1] is 98% (active); in assay [4], 103% (active). The inhibition was 31% in assay [2] and -2% in assay [3]. Further, the outcome in assay [5], in assay [6], in assay [7] and in assay [8] was inactive.

With `Cc1nc(C)n(CC(=O)Nc2cccc(-c3cccc(-c4nc5ccc(C(F)(F)F)cc5[nH]4)c3)c2)n1`, the growth inhibition is 96% (active) in assay [1] and 100% (active) in assay [4]. Further, the results for the inhibition in assay [2] and in assay [3] were 62% (active) and -6%, respectively. Also, the outcome in assay [5], in assay [6], in assay [7] and in assay [8] was inactive.

Regarding `CCOCCCn1c(=N)c(C(=O)NCc2ccc(OC)cc2)cc2c(=O)n3cccc(C)c3nc21`, the growth inhibition is 46% in assay [1] and 99% (active) in assay [4]. Besides, the inhibition in assay [2] is 24%; in assay [3], 2%. Besides, the result in assay [5], in assay [6], in assay [7] and in assay [8] was inactive.

Take `Cc1cc(N(C)C)nc(Nc2ccc(NC(=O)c3c(F)cccc3F)cc2)n1`: the growth inhibition in assay [1] was 45%; in assay [4] it was 94% (active). Also, the inhibition in assay [2] was 50% (active); in assay [3] it was -1%. Besides, the result in assay [5], in assay [6], in assay [7] and in assay [8] was inactive.

Regarding `Cc1cc(N2Cc3ccccc3C2)nc(Nc2ccc(S(=O)(=O)N3CCOCC3)cc2)n1`, the growth inhibition was 85% (active) in assay [1] and 101% (active) in assay [4]. For the same compound, the inhibition in assay [2] was 13%; in assay [3], 0%. For the same compound, the outcome in assay [5], in assay [6], in assay [7] and in assay [8] was inactive.

For `Cc1nnsc1C(=O)Nc1cccc(-c2ccc(-c3nc4ccccc4[nH]3)s2)c1`, the growth inhibition is 13% in assay [1] and 89% (active) in assay [4]. Besides, the inhibition is 55% (active) in assay [2] and -3% in assay [3]. In addition, the result in assay [5], in assay [6], in assay [7] and in assay [8] was inactive.

For the compound `Cc1noc(-c2ccc3c(c2)CCN(CCC2CCC(NC(=O)/C=C/c4ccc(F)cc4)CC2)CC3)n1` (configuration not stated), the growth inhibition is 39% in assay [1] and 91% (active) in assay [4]. Besides, the inhibition in assay [2] is 44%; in assay [3] it was 3%. The outcome in assay [5], in assay [6], in assay [7] and in assay [8] was inactive.
